Several values for one entry are separate records, joined by “and”; a condition that tells them apart may be missing. Equal values may be shown once. Results filed as inconclusive are left out. Entries that show only a call come without a potency. Some structures have more than one record in an assay (separate samples or runs), and their calls can disagree. Activity calls are given as the source filed them. Calls follow the shape of the full dose curve.
Potency is read from the fitted curve at half-maximal effect.

This test is described as follows: qHTS assay to identify small molecule agonists of the hypoxia (HIF-1) signaling pathway - cell viability counter screen (AID 1224844). Also: nearly all actives have a fitted effect of over 50% in size. The conditions noted are these: HRE-bla ME-180 viability, CellTiter-Glo luminescence, 17 h; series mostly up to 76.8 µM; activity change, negative = cytotoxicity: at the top concentration. The text has this: National Center for Advancing Translational Sciences [NCATS]
NIH Chemical Genomics Center [NCGC]
U.S. Environmental Protection Agency [EPA]
National Institutes of Environmental Health Sciences [NIEHS]
National Toxicology Program [NTP]
U.S. Food and Drug Administration [FDA]
Hypoxia-inducible factor-1 (HIF-1) is the major hypoxia-regulated transcription factor that controls cellular responses to low oxygen concentration. HIF-1 is composed of two subunits: hypoxia responsive HIF-1-alpha and constitutively expressed HIF-1-beta, which is also known as aryl hydrocarbon receptor nuclear translocator. During hypoxic conditions, HIF-1-alpha heterodimerizes with HIF-1-beta and translocates into the nucleus where the HIF-1 complex binds to the hypoxia-response element (HRE) and activates expression of target genes such as VEGF (vascular endothelial growth factor). The HIF-1 pathway is essential to normal growth and development, and is involved in the pathophysiology of cancer, inflammation, and ischemia.
Using a beta-lactamase reporter-gene under control of the hypoxia response element, a cell-based assay [CellSensor(TM) HRE-bla ME-180 from Life Technologies, Carlsbad, CA] was used to measure hypoxia-induced signaling. Tox21 10K library compounds were measured for their ability to induce the reporter gene activity. The cytotoxicity of the Tox21 compound library against HRE-bla ME-180 cell line was tested in parallel by measuring cell viability using CellTiter-Glo assay (Promega, Madison, WI) in the same assay wells.
Tox21 Assay Protocol Summary:
HRE-bla ME-180 cells were dispensed at 2,000 cells per well in 6 uL of assay medium containing 0.5% dialyzed FBS into black wall/clear-bottom 1536-well plates using a Multidrop Combi (Thermo Scientific, Waltham, MA) dispenser. After the assay plates were incubated at 37C and 5% CO2 for 5 hrs, 23 nL of compounds dissolved in DMSO, positive controls or DMSO only was transferred to each well of the assay plate using a Pintool station (Kalypsys, San Diego, CA). The assay plates were incubated at 37C and 5% CO2 for 17 hrs. One uL of LiveBLAzerTM B/G FRET substrate (CCF4-AM) (Life Technologies) was added to each well using a Flying Reagent Dispenser (FRD, Aurora Discovery, San Diego, CA). After 2 hr incubation at room temperature, fluorescence intensity (405 nm excitation, 460 nm and 530 nm emissions) was measured using an Envision plate reader (PerkinElmer, Shelton, CT). For cytotoxicity, 4 ul/well of CellTiter-Glo reagent was added into the assay plates using an FRD. After 30 min incubation at room temperature, the luminescence intensity was measured using a ViewLux plate reader (PerkinElmer).
In general terms: In qHTS, concentration-response curves come from the screen itself.
On to `CO[C@H]1C=CO[C@@]2(C)Oc3c(C)c(O)c4c(O)c(c(/C=N/N5CCN(C)CC5)c(O)c4c3C2=O)NC(=O)/C(C)=C\C=C[C@H](C)[C@H](O)[C@@H](C)[C@@H](O)[C@@H](C)[C@H](OC(C)=O)[C@@H]1C`, for which the Potency entry is “inactive”.
For `COC1=CC(=O)C[C@@H](C)[C@]12Oc1c(Cl)c(OC)cc(OC)c1C2=O`, the Potency result is “inactive”.
In the case of `COc1ccc(O)cc1`, the Potency entry was “inactive”.
The same measure, in the same setting: to `COc1cc2c(c(OC)c1OC)-c1ccc(OC)c(=O)cc1[C@@H](NC(C)=O)CC2` belongs 48.4 µM (active) and inactive; to `O=C(O)Cc1cccc2ccccc12`, “inactive and 4.36 µM (active)”.
Regarding `O=C1CCCCCN1`, the Potency entry is “inactive”.
Consider `CC(=O)OC/C=C(C)/C=C/C=C(C)/C=C/C1=C(C)CCCC1(C)C`, for which the “activity change, negative = cytotoxicity” value is 3.54% [at 35.3 µM] (inactive).
Turning to `CCCCOCCOCCOC(C)=O`, the Potency result was “inactive”.
For the molecule `CN(C)C=O`, the Potency result was “inactive”.
Consider `CC(C)Cc1ccc(C(C)C(=O)O)cc1` (stereo not given), for which the Potency result was “inactive”.
On the same count and under the same terms, to `CC(C)CC(C)CC(O)CC(C)C` (stereo not given) belongs “inactive”; to `C1CNCCN1`, “inactive”.
The same measure, in the same setting: under `Cc1cccc2ccccc12` stands “inactive”; under `OCCCc1ccccc1`, “inactive”.
Still for that read-out and setting: to `C=C(C)C(N)=O` belongs “inactive”; to `N[C@@H](Cc1c[nH]c2ccc(O)cc12)C(=O)O`, “inactive”.
`CC(O)COc1ccccc1` (stereo not given): the Potency result is “inactive”.
On the same count and under the same terms, under `COc1ccc(C(=O)c2ccccc2)c(O)c1` stands “inactive”.
On the same count and under the same terms, under `COc1cc(C=O)ccc1O` stands “inactive”.
On the same count and under the same terms, to `Cc1cccc(C)c1O` belongs “inactive”.
Turning to `Cc1ccc(O)c(-n2nc3ccccc3n2)c1`, the Potency entry was “inactive”.
Take `CCN1CCCC1=O`: the Potency entry is “inactive”.
For `C=CC(=O)NC(C)(C)CS(=O)(=O)O`, the Potency entry is “inactive”.
On to `Oc1cccc(O)c1`, for which the Potency result is “inactive”.
The same measure, in the same setting: to `Cc1cccc(Nc2cc(Cl)nc(SCC(=O)O)n2)c1C` belongs “inactive”; to `CCCCCCCCCCCCCC(=O)OC(C)C`, “inactive”; to `CCCCOC(=O)CCCCCCCCC(=O)OCCCC`, “inactive”.
Still for that read-out and setting: to `Cc1c(N(C)CS(=O)(=O)O)c(=O)n(-c2ccccc2)n1C` belongs “inactive”; to `CCCCCCCCOc1ccc(C(=O)c2ccccc2)c(O)c1`, “inactive”; to `CN(C)Cc1cc(CN(C)C)c(O)c(CN(C)C)c1`, “inactive”.
On the same count and under the same terms, to `CCN(CC)CCOC(=O)c1ccc(N)cc1` belongs “inactive”; to `CCCCNC(=O)NS(=O)(=O)c1ccc(N)cc1`, “inactive”.
Take `COc1ccccc1NC(=O)CC(C)=O`: the Potency result is “inactive”.
On the same count and under the same terms, under `O=C(OCc1ccccc1)c1ccccc1` stands “inactive”; under `C#C[C@]1(O)CC[C@H]2[C@@H]3CCc4cc(O)ccc4[C@H]3CC[C@@]21C`, “inactive”.
In the case of `CCOC(=O)C(C)(C)Oc1ccc(Cl)cc1`, the Potency entry is “inactive”.
Still for that read-out and setting: under `CC1=C(/C=C/C(C)=C/C=C/C(C)=C/C(=O)O)C(C)(C)CCC1` stands 49 µM (active); under `CC(C)(C)NCC(O)c1ccc(O)c(CO)c1` (stereo not given), “inactive”; under `CCCCC/C(C=O)=C\c1ccccc1`, “inactive”.
`CC1=NN(c2ccccc2)C(=O)C1`: the Potency result is “inactive”.

The values are drawn from PubChem BioAssay (Tox21).
